Results filed as inconclusive are left out. The source made the active and inactive calls.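 Rule for the calls, unless noted: active = percent response above a set limit, the screen-wide mean plus 3 SD (cut at about 130% in these data); inactive = the rest.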
Tests used:
[1] = rapamycin-like changes in RPL19A-GFP expression – cell-based, S. cerevisiae, multiplex flow cytometry, primary screen (AID 1862; in the data active = percent of DMSO control GFP below about 86%;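 note: lower values mimic rapamycin by blocking the RPL19A rise seen in DMSO cells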); details: S. cerevisiae RPL19A-GFP strain, flow cytometry fluorescence, 3 h; at 10 µM; stronger effect = lower value
[2] = TOR pathway GLN3 branch reporter MEP2-GFP changes – S. cerevisiae, multiplex flow cytometry, primary screen (AID 1867;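 active = GFP response, as percent of the DMSO control, above the screen-wide mean plus 3 SD, about 139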;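 note: median GFP channel fluorescence of barcode-gated MEP2-GFP cells measured by flow cytometry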); details: S. cerevisiae MEP2-GFP strain, 3 h, at 10 µM, stronger effect = higher value, 100% means same as DMSO wells
[3] = TOR pathway RTG branch CIT2 reporter changes – S. cerevisiae, GFP fusion, multiplex flow cytometry, primary screen (AID 1870);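 note: barcoded CIT2-GFP strain pooled with four other GFP strains with rapamycin as positive control; median GFP fluorescence per well over plate mean of DMSO wells so 100% = DMSO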; details: S. cerevisiae CIT2-GFP expression, 3 h, at 10 µM, stronger effect = higher value
[4] = TOR pathway LAP4-GFP level changes – S. cerevisiae, multiplex flow cytometry, primary screen (AID 1873;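 active = GFP signal, as percent of the solvent control, above the screen mean plus 3 SD, about 149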); details: S. cerevisiae LAP4-GFP expression, 3 h, at 10 µM, stronger effect = higher value
[5] = yeast AGP1-GFP level changes, GLN3 branch – cell-based, multiplex flow cytometry, S. cerevisiae, primary screen (AID 1887;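 active = GFP signal above the screen-wide mean plus 3 SD, that is over about 124.5% of the solvent control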;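 note: AGP1-GFP fusion strain of S. cerevisiae within a five-strain barcoded multiplex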); details: 3 h, at 10 µM, stronger effect = higher value
[6] = reduced mouse 2C T cell binding to pMHC/ICAM-1 vesicles – MLPCN validation set, flow cytometry, LFA-1/ICAM-1 modulator project, pilot screen (AID 2523;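 active = response below a set limit, under 55% cells CD8-positive and vesicle-bound, and CD8 cells' 90th-percentile brightness under 279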;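 for vesicle binding response: mean PE anti-B7-1 fluorescence of CD8+ cells relative to row control; 100% = QL9-loaded vesicles with DMSO vehicle in the same plate row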); details: 2C mouse CD8+ T cells, at 7 µM, stronger effect = lower value; double positive events: measured here: CD8+/vesicle+ event percentage
[7] = target: Integrin beta-1 (Homo sapiens) + Integrin alpha-4 (Homo sapiens) (UniProt P13612+P05556); assay: alpha4beta1 integrin LIBS antibody binding reduction – U937 cells, HUTS-21 mAb, flow cytometry, validation set, VLA-4 allosteric modulator project, pilot screen (AID 2674;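 active = inhibition above 50%, about 3 SD of the validation set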;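 note: antibody binding induced by the VLA-4 ligand LDV present at three times its Kd; 0% = LDV ligand with antibody and no compound and 100% = antibody without LDV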); details: HUTS-21 LIBS mAb binding, at 6.7 µM, stronger effect = higher value, binding induced by LDV ligand
Chain of Integrin beta-1 (Homo sapiens) + Integrin alpha-4 (Homo sapiens) (P05556 whole entry, looked up): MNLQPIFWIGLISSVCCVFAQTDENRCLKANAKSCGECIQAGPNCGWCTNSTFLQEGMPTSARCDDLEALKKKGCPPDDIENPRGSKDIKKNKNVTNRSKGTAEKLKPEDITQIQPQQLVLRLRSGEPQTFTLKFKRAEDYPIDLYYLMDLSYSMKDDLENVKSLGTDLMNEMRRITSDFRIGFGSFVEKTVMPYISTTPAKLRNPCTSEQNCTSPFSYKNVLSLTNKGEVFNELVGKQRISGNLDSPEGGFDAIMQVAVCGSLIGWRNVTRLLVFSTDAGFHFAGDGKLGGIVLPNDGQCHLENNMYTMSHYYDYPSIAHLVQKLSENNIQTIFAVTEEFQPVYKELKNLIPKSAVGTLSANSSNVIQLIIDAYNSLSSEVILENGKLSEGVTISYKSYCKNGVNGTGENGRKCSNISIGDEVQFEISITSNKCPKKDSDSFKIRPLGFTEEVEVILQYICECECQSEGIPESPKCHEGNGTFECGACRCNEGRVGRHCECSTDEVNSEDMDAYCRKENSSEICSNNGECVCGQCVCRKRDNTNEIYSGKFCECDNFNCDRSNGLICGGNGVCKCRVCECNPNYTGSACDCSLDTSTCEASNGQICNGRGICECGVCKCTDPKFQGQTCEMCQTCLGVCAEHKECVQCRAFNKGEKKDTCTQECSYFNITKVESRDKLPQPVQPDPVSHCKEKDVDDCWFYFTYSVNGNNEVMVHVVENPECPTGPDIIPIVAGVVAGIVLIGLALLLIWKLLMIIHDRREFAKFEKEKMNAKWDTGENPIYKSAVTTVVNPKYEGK
Chain of Integrin beta-1 (Homo sapiens) + Integrin alpha-4 (Homo sapiens) (P13612 whole entry, looked up): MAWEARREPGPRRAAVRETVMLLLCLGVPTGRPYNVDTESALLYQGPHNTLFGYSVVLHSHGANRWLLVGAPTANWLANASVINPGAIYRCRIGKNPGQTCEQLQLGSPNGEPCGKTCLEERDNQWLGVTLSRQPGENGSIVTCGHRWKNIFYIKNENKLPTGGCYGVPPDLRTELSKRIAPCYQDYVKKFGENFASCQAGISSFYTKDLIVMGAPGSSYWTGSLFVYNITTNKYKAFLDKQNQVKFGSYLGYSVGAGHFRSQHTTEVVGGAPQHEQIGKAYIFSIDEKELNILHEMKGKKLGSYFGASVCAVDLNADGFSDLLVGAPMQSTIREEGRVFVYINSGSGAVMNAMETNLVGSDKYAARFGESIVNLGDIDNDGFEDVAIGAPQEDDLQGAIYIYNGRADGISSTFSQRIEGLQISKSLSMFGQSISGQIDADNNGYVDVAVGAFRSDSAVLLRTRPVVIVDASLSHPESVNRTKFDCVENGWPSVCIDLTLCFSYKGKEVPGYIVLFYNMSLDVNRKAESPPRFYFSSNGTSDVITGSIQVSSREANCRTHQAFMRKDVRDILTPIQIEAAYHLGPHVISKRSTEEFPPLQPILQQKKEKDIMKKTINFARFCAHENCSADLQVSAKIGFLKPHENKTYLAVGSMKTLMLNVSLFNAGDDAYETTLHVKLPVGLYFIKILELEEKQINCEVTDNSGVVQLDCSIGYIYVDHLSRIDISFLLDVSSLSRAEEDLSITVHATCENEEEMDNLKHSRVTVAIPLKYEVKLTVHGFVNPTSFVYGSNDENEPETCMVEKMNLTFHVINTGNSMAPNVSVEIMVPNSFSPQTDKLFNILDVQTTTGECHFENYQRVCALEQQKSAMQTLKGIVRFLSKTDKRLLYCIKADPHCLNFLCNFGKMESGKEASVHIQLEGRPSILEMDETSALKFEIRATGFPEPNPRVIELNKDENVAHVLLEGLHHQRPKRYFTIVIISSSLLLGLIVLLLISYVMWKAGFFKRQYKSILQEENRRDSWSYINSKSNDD

[8] = calorie-restriction mimetic ROS inhibitors, yeast – validation compound set, pilot screen (AID 2706;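 active = superoxide response below 65% of plate, a cut near 3 SD across the whole screen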;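 note: yeast exposed to compound for one week at 30 degrees C before staining; 100% = mean of all compound wells on the same plate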); details: S. cerevisiae aging, superoxide DHE fluorescence; at 10 µM; stronger effect = lower value
[9] = target: Beta-adrenergic receptor kinase 1 (Homo sapiens) (UniProt P25098); assay: GRK2 binders displacing RNA aptamer, biochemical, validation, human GRK2, bead flow cytometry (AID 488806;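 active = aptamer binding inhibition above 30%, about 3 SD of noise from non-fluorescent compounds; inactive = inhibition at or below 30%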); details: bead-bound GRK2, FAM-aptamer displacement, at 10 µM, stronger effect = higher value
Chain of Beta-adrenergic receptor kinase 1 (Homo sapiens) (P25098 whole entry, looked up): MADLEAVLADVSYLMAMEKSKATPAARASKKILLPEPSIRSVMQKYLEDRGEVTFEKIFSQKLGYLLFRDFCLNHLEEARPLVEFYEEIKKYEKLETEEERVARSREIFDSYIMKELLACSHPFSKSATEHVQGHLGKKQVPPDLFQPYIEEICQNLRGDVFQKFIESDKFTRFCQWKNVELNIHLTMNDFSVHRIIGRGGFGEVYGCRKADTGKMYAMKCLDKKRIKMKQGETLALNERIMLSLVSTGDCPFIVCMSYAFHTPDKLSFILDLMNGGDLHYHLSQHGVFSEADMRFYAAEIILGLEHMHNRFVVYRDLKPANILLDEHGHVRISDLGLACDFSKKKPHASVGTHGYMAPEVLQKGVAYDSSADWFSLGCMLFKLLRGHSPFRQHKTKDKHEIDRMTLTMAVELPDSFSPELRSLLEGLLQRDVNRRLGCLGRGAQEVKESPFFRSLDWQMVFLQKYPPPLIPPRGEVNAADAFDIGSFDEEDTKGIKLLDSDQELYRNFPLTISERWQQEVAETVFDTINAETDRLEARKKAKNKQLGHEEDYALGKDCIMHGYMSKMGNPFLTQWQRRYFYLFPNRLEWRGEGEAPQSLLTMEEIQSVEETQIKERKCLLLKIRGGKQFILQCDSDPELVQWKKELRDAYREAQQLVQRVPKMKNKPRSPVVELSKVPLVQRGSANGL

[10] = target: Beta-2 adrenergic receptor (Homo sapiens) (UniProt P07550); assay: agonist-induced loss of surface beta2AR – cell-based, FAP fluorogen, flow cytometry, validation set, pilot screen (AID 504459;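 active = percent response above 42, roughly 3 SD of non-fluorescent test compounds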;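 note: agonist-driven loss of surface beta2AR via internalization measured by FAP dye flow cytometry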); details: Am2.2-beta2AR cells, at 10 µM, stronger effect = higher value
Chain of Beta-2 adrenergic receptor (Homo sapiens) (P07550 whole entry, looked up): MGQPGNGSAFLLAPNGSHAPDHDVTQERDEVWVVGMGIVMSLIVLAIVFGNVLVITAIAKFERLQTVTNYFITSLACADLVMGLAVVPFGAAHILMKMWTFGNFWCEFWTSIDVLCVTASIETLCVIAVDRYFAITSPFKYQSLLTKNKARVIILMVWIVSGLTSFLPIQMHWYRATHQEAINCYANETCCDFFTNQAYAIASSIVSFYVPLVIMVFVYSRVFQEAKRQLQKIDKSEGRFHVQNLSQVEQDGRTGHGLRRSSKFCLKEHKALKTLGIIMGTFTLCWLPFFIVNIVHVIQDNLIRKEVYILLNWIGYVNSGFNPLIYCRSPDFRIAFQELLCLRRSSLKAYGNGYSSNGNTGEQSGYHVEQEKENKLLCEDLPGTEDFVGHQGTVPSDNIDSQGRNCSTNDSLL

[11] = target: AP-2 complex subunit beta (Homo sapiens) (UniProt P63010); assay: beta-arrestin/AP2 interaction blockers – biochemical, validation set, GST-AP2 beads, flow cytometry, pilot screen (AID 504541;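 active = inhibition above 54%, about 3 SD of non-fluorescent compounds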;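 note: AP2 carries R879A mutation and is captured from E. coli lysate; bead-bound FITC arrestin peptide fluorescence measuring arrestin peptide binding to AP2; 0% = DMSO wells and 100% = excess unlabeled arrestin peptide control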); details: FITC arrestin peptide, at 10 µM, stronger effect = higher value, AP2 beta2 appendage fragment, R879A mutant
Chain of AP-2 complex subunit beta (Homo sapiens) (P63010 whole entry, looked up, the tested form may be a part, one chain of several): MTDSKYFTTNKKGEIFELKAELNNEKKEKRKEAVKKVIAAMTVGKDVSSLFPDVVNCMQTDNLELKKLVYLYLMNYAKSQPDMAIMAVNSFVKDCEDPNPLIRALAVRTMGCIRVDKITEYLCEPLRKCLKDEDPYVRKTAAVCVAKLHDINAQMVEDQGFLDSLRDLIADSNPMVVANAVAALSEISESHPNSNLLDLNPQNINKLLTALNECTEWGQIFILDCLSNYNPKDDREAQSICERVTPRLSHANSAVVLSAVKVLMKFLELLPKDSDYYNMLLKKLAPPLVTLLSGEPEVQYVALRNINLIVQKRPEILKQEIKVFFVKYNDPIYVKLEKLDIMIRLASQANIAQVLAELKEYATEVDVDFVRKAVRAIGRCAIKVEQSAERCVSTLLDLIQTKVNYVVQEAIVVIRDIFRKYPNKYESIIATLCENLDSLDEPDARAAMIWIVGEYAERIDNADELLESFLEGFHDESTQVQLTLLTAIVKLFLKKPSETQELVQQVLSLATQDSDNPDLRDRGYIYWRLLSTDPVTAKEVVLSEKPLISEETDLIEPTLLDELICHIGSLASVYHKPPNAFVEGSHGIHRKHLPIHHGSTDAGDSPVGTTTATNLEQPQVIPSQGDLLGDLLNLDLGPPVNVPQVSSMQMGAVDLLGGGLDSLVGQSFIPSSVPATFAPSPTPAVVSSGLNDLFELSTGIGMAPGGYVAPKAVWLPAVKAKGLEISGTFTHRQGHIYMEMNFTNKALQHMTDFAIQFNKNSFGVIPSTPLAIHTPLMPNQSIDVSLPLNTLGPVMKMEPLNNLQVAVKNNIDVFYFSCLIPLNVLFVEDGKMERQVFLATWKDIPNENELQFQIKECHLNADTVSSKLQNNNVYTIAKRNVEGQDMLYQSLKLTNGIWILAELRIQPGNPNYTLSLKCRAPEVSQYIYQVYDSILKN

[12] = cytosolic pH regulators acting via V-ATPase – S. cerevisiae, pHLuorin, HTS validation (AID 504600; in the data active = response above about 15%;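 note: plate controls were DMSO for no effect and reference compound for full effect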); details: V-ATPase proton transport, at 10 µM, stronger effect = higher value
[13] = test system: anti-desmoglein-3 scFv antibody binding to human DSG3; assay: blockers of pathogenic pemphigus antibody–desmoglein-3 binding – biochemical, validation compound set, bead-based, flow cytometry, pilot screen (AID 588368;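 active = binding below the plate cutoff, the plate median minus 3 SD, with a reading above zero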;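 note: signal is the median channel fluorescence of bead-bound GFP antibody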); details: Protein G beads, DSG3-Fc, scFv-GFP binding, at 10 µM, stronger effect = lower value
[14] = Nile Red efflux blockade in pump-expressing yeast – validation compound set, multiplex, phenotypic, pilot screen (AID 588506;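 active = efflux inhibition above 0.42, the validation set average plus 4 SD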;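 note: Nile Red retained in cells so higher fluorescence means more efflux inhibition; 0 = negative control wells and 1 = enniatin B 25 µM full block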); details: S. cerevisiae pump-expressing triplex, Nile Red efflux flow cytometry; at 10 µM; stronger effect = higher value; the pumps come from Candida albicans
[15] = target: ATP-binding cassette sub-family B member 6 (Homo sapiens) (UniProt Q9NP58); assay: blockers of ABCB6-driven porphyrin uptake – K562-ABCB6 cells, flow cytometry, validation set, pilot screen (AID 588550;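 active = inhibition above the screen-wide mean plus 3 SD, about 51%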;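 note: 0% = DMSO wells and 100% = benzethonium chloride 70 µM positive control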); details: K562-ABCB6 porphyrin accumulation, 1 h, at 10 µM, stronger effect = higher value
Chain of ATP-binding cassette sub-family B member 6 (Homo sapiens) (Q9NP58 whole entry, looked up): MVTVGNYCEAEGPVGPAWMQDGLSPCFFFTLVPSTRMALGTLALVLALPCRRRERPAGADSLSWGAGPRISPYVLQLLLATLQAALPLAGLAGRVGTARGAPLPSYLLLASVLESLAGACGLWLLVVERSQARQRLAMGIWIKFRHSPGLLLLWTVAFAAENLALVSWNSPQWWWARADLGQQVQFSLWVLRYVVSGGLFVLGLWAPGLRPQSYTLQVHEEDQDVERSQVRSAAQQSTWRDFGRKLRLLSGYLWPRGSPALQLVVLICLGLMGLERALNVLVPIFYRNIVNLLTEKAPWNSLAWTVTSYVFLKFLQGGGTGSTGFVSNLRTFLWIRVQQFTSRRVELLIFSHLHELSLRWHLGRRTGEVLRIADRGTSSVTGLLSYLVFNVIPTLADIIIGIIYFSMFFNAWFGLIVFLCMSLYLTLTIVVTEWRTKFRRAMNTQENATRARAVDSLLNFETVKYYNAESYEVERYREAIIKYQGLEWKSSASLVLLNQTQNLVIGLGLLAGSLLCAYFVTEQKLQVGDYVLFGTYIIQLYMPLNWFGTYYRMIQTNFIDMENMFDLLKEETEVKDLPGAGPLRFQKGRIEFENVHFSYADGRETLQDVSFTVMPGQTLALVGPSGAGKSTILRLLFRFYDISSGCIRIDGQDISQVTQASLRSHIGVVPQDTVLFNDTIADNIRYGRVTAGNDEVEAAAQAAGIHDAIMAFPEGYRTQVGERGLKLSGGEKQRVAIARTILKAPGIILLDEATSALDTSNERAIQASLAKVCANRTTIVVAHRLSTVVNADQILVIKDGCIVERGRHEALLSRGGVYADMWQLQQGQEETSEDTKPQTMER

[16] = AML differentiation inducers, ER-HoxA9 marrow cells – cell-based, GFP/MAC1 double positive, flow cytometry, validation set, primary screen (AID 588685;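 active = differentiation response of at least 50%, scaled between solvent and reference control, from cells with both markers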;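 note: compound exposure lasts four days before antibody staining and flow analysis; 0% = DMSO wells and 100% = 5 µM fulvestrant positive control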); details: stronger effect = higher value, normalized: vehicle 0, fulvestrant 100

CCc1cc2c(C)cc(=O)oc2cc1OC(=O)C1CCCN1C(=O)OC(C)(C)C (stereo not drawn)
inactive: percent of DMSO control GFP [1] 103% | GFP response vs DMSO [2] 95.2% | percent response of DMSO control [3] 110% | GFP response vs DMSO [4] 82% | GFP response, % of DMSO [5] 96.3% | vesicle binding response [6] 247% | inhibition [7] 0.94% | superoxide response (% of plate) [8] 92.9% | aptamer binding inhibition [9] 2% | response [10] 19.6% | inhibition [11] -11.6% | response [12] 1.36% | binding (% of control) [13] 103% | efflux inhibition (fraction of control) [14] -0.03 | inhibition [15] 6% | differentiation response [16] -20%
57.4%: double positive events [6]

CCn1c(/C=C/c2ccccc2)nc2ccccc2c1=O
inactive: percent of DMSO control GFP [1] 98.8% | GFP response vs DMSO [2] 111% | percent response of DMSO control [3] 78.7% | GFP response vs DMSO [4] 122% | GFP response, % of DMSO [5] 92.6% | vesicle binding response [6] 134% | inhibition [7] 7.76% | superoxide response (% of plate) [8] 102% | aptamer binding inhibition [9] 3% | response [10] 18.5% | inhibition [11] -8.94% | response [12] 1.61% | binding (% of control) [13] 101% | efflux inhibition (fraction of control) [14] 0.08 | inhibition [15] 7% | differentiation response [16] 18.4%
59.1%: double positive events [6]

O=C(NCCC(c1ccccc1)c1ccco1)c1cccs1 (stereo not drawn)
57.6%: double positive events [6]
inactive: percent of DMSO control GFP [1] 97.6% | GFP response vs DMSO [2] 105% | percent response of DMSO control [3] 91% | GFP response vs DMSO [4] 127% | GFP response, % of DMSO [5] 96.5% | vesicle binding response [6] 230% | inhibition [7] -5.89% | superoxide response (% of plate) [8] 105% | aptamer binding inhibition [9] 0% | response [10] -13.3% | inhibition [11] -6.88% | response [12] 2.49% | binding (% of control) [13] 99.7% | efflux inhibition (fraction of control) [14] -0.21 | inhibition [15] 11% | differentiation response [16] -5.6%

COc1cc2nc(-c3ccccc3)nc(N3CCCC3)c2cc1OC
68.2%: double positive events [6]
inactive: percent of DMSO control GFP [1] 104% | GFP response vs DMSO [2] 98.3% | percent response of DMSO control [3] 107% | GFP response vs DMSO [4] 82.2% | GFP response, % of DMSO [5] 104% | vesicle binding response [6] 459% | inhibition [7] -36.8% | superoxide response (% of plate) [8] 85.3% | aptamer binding inhibition [9] 6% | response [10] -10% | inhibition [11] -3.58% | response [12] 2.32% | binding (% of control) [13] 98.2% | efflux inhibition (fraction of control) [14] -0.07 | inhibition [15] 11% | differentiation response [16] -1.71%

CCCC(=O)Nc1ncnc2c1ncn2[C@@H]1O[C@@H]2COP(=O)(O)O[C@H]2[C@H]1OC(=O)CCC
61%: double positive events [6]
inactive: percent of DMSO control GFP [1] 97.7% | GFP response vs DMSO [2] 130% | percent response of DMSO control [3] 97.9% | GFP response vs DMSO [4] 96.3% | GFP response, % of DMSO [5] 94.7% | vesicle binding response [6] 131% | inhibition [7] 4.52% | superoxide response (% of plate) [8] 96.8% | aptamer binding inhibition [9] 3% | response [10] -6.04% | inhibition [11] -3.95% | response [12] 1.56% | binding (% of control) [13] 98.3% | efflux inhibition (fraction of control) [14] -0.06 | inhibition [15] 7% | differentiation response [16] 5.73%

COc1cccc2c(=O)c(C/C=C(/C)Cl)c(C)[nH]c12
inactive: percent of DMSO control GFP [1] 107% | GFP response vs DMSO [2] 103% | percent response of DMSO control [3] 101% | GFP response vs DMSO [4] 131% | GFP response, % of DMSO [5] 108% | vesicle binding response [6] 6720% | inhibition [7] 6.4% | superoxide response (% of plate) [8] 107% | aptamer binding inhibition [9] 3% | response [10] 3.25% | inhibition [11] -8.34% | response [12] 3.49% | binding (% of control) [13] 95.7% | efflux inhibition (fraction of control) [14] 0.01 | inhibition [15] 3% | differentiation response [16] -16.8%
65.6%: double positive events [6]

CN(Cc1c(C(=O)N(C)Cc2ccccc2)nc2ccccn12)CC1Cc2ccccc2O1 (stereo not drawn)
61.4%: double positive events [6]
inactive: percent of DMSO control GFP [1] 98.4% | GFP response vs DMSO [2] 104% | percent response of DMSO control [3] 98.2% | GFP response vs DMSO [4] 89.4% | GFP response, % of DMSO [5] 93.7% | vesicle binding response [6] 2590% | inhibition [7] -11.8% | superoxide response (% of plate) [8] 105% | aptamer binding inhibition [9] 3% | response [10] 0.21% | inhibition [11] -19.1% | response [12] -0.37% | binding (% of control) [13] 98.2% | efflux inhibition (fraction of control) [14] 0.17 | inhibition [15] 14% | differentiation response [16] -2.64%

O=C(O)CCCCCNC(=O)Nc1ccc2c(c1)OCCO2
inactive: percent of DMSO control GFP [1] 101% | GFP response vs DMSO [2] 115% | percent response of DMSO control [3] 112% | GFP response vs DMSO [4] 77% | GFP response, % of DMSO [5] 91.2% | vesicle binding response [6] 207% | inhibition [7] -12% | superoxide response (% of plate) [8] 105% | aptamer binding inhibition [9] -3% | response [10] -9.55% | inhibition [11] -7.04% | response [12] -4.4% | binding (% of control) [13] 108% | efflux inhibition (fraction of control) [14] 0.12 | inhibition [15] 7% | differentiation response [16] -3.28%
49.7%: double positive events [6]

O=C(O)/C=C/c1cccc(OCc2ccccc2)c1
58.1%: double positive events [6]
inactive: percent of DMSO control GFP [1] 93.8% | GFP response vs DMSO [2] 105% | percent response of DMSO control [3] 93.4% | GFP response vs DMSO [4] 123% | GFP response, % of DMSO [5] 82.2% | vesicle binding response [6] 131% | inhibition [7] 5.61% | superoxide response (% of plate) [8] 104% | aptamer binding inhibition [9] 3% | response [10] 4.34% | inhibition [11] 13.5% | response [12] -4.03% | binding (% of control) [13] 94.3% | efflux inhibition (fraction of control) [14] -0.24 | inhibition [15] 8% | differentiation response [16] -8.96%

Reference: PubChem BioAssay
